Measurements from the supplement of paper PMC8253809.
Where “and” joins values, the source holds several entries; their conditions need not be identical. Equal values may be shown once.

Tests used:
Test in all cases: growth inhibition (% activity, log2 RLU normalised to DMSO / staurosporine); higher = more growth inhibition
Conditions in all cases: 33 µM
DIPGX29 = system: DIPGX29 (H3.3 K27M diffuse intrinsic pontine glioma line)
Procedure, shortened: (§1)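 The growth-inhibition value is the median over replicates. pHGG cell lines and H9-derived neural stem cells on Geltrex-coated 384-well plates received approved drugs by pin tool at a single final concentration of about 33 μM, in triplicate, for 7 days at 37 °C, 5% CO2. CellTiter-Glo luminescence was log2-transformed and normalised per plate to % activity between solvent and positive control wells.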

DIPGX37 = system: DIPGX37 (H3.3 K27M diffuse intrinsic pontine glioma line)
Procedure, shortened: as §1

DIPGX7 = system: DIPGX7 (H3.3 K27M diffuse intrinsic pontine glioma line)
Procedure, shortened: as §1

DIPGX9 = system: DIPGX9 (diffuse intrinsic pontine glioma line)
Procedure, shortened: as §1

HGGX39 = system: HGGX39 (paediatric high-grade glioma line)
Procedure, shortened: as §1

HGGX6 = system: HGGX6 (H3.3 G34R paediatric high-grade glioma line)
Procedure, shortened: as §1

HNSC = system: HNSC
Procedure, shortened: as §1

SUDIPGIV = system: SUDIPGIV (diffuse intrinsic pontine glioma line)
Procedure, shortened: as §1

SUDIPGVI = system: SUDIPGVI (diffuse intrinsic pontine glioma line)
Procedure, shortened: as §1

SUDIPGXIII = system: SUDIPGXIII (diffuse intrinsic pontine glioma line)
Procedure, shortened: as §1

Row | SMILES | growth inhibition (DIPGX29) | growth inhibition (DIPGX37) | growth inhibition (DIPGX7) | growth inhibition (DIPGX9) | growth inhibition (HGGX39) | growth inhibition (HGGX6) | growth inhibition (HNSC) | growth inhibition (SUDIPGIV) | growth inhibition (SUDIPGVI) | growth inhibition (SUDIPGXIII)
1 | CCOc1cc(CC(=O)N[C@@H](CC(C)C)c2ccccc2N2CCCCC2)ccc1C(=O)O | 0.598% | -0.0763% | 1.67% | -0.0677% | 0.171% | -1.18% | -2.28% | -0.496% | -6.9% | -1.55%
2 | COc1cc2nccc(Oc3ccc(NC(=O)C4(C(=O)Nc5ccc(F)cc5)CC4)cc3)c2cc1OC | 2.36% | 6.14% | 9.24% | 6.67% | 4.78% | 17.7% | 42% | 0.288% | 5.98% | 2%
3 | Nc1ccc(S(=O)(=O)Nc2nccs2)cc1 | -2.53% | -1.47% | -1.25% | -0.733% | -2.1% | -3.04% | 5.4% | -1.7% | -2.69% | 0.0367%
4 | O=S(=O)(O)CCS | -1.06% | 0.485% | -0.101% | 0.715% | -0.445% | -1.07% | 0.589% | -0.0759% | 1.78% | -0.97%
5 | OC(CCN1CCCCC1)(c1ccccc1)c1ccccc1 | -0.46% | 1.3% | -0.768% | -0.762% | -0.68% | 0.348% | -1.66% | -1.24% | 0.131% | 1.07%
6 | CCC(=O)OCC(=O)[C@@]1(OC(=O)CC)[C@@H](C)C[C@H]2[C@@H]3CCC4=CC(=O)C=C[C@]4(C)[C@@]3(Cl)[C@@H](O)C[C@@]21C | 2.67% | -2.69% | 1.9% | 4.04% | 3.24% | 1.72% | 0.321% | -1.55% | -0.46% | 0.862%
7 | COc1cc(C(=O)NC2CCCNC2)cc(OC)c1OC (stereo not given) | 0.123% | 2% | 0.49% | 0.203% | 2.37% | -3.35% | 6.28% | 1.23% | 0.918% | -1.95%
8 | CN(C/C=C/C#CC(C)(C)C)Cc1cccc2ccccc12 | -0.633% and -1.72% | -0.939% and -0.818% | -1.38% and -1.19% | 0.275% and -0.829% | 1.78% and -1.01% | 0.104% and -1.17% | -0.321% and -4.36% | -0.307% and 0.598% | 1.93% and -1.67% | -1.07% and -1.51%
9 | C[C@@H]1CC(=O)NN=C1c1ccc(NN=C(C#N)C#N)cc1 | 1.15% | -0.996% | 1.39% | 4.28% | 4.26% | 2.45% | 5.57% | 5.05% | 1.51% | 0.449%
10 | CC1(C)S[C@@H]2[C@H](NC(=O)C(C(=O)O)c3ccccc3)C(=O)N2[C@H]1C(=O)O (stereo not given in full) | 0.227% | 2.06% | 0.432% | 0.809% | 2.53% | 1.87% | 0.956% | -0.316% | 3.27% | 0.516%
11 | O=C(O)c1cc(/N=N/c2ccc(S(=O)(=O)Nc3ccccn3)cc2)ccc1O | 1.07% | -1.79% | 1.57% | 0.949% | 1.21% | 1.04% | -0.205% | 0.115% | 1.96% | -0.524%
12 | Cc1nnc(C(=O)NC(C)(C)c2nc(C(=O)NCc3ccc(F)cc3)c(O)c(=O)n2C)o1 | 1.77% | -0.226% | 2.62% | 2.15% | 2.25% | -0.564% | 4.29% | -0.0786% | 2.47% | 0.152%
13 | CS(=O)(=O)c1ccc([C@@H](O)[C@@H](CO)NC(=O)C(Cl)Cl)cc1 | 7.76% | 3.94% | 4.74% | 7.6% | 16.3% | 5.24% | 15.1% | 35% | 5.62% | 20%
14 | Cc1nc(Nc2ncc(C(=O)Nc3c(C)cccc3Cl)s2)cc(N2CCN(CCO)CC2)n1 | 8.3% | -3.6% | 2.53% | 12.4% | 15.6% | 10.8% | 20% | -0.76% | 2.41% | 2.8%
15 | N#Cc1ccc(C(c2ccc(C#N)cc2)n2cncn2)cc1 | -0.88% | 0.114% | -0.157% | -0.262% | -0.621% | -0.866% | 0.581% | -0.66% | 1.28% | 1.04%
16 | CCn1cc(C(=O)O)c(=O)c2cc(F)c(N3CCNCC3)nc21 | -0.406% | 0.315% | -0.279% | -2.11% | 0.108% | -1.99% | 2.46% | 0.478% | 0.763% | 0.429%
17 | CC[C@H]1OC(=O)[C@H](C)[C@@H](O[C@H]2C[C@@](C)(OC)[C@@H](O)[C@H](C)O2)[C@H](C)[C@@H](O[C@@H]2O[C@H](C)C[C@H](N(C)C)[C@H]2O)[C@](C)(O)C[C@@H](C)C(=O)[C@H](C)[C@@H](O)[C@]1(C)O | 0.288% | -2.96% | 0.845% | 0.939% | 1.08% | -0.333% | 2.65% | 1.14% | 2.66% | -1.2%
18 | COCCOC(=O)C1=C(C)NC(C)=C(C(=O)OC(C)C)C1c1cccc([N+](=O)[O-])c1 (stereo not given) | -0.32% | 0.964% | -0.466% | 0.313% | 1.43% | -1.47% | 2.29% | 0.263% | 1.28% | 2.89%
19 | C[C@@H]1[C@H](O)[C@@H](C)/C=C/C=C/C=C/C=C/C=C/C=C/C=C/[C@H](O[C@@H]2O[C@H](C)[C@@H](O)[C@H](N)[C@@H]2O)C[C@@H]2O[C@](O)(C[C@@H](O)C[C@@H](O)[C@H](O)CC[C@@H](O)C[C@@H](O)CC(=O)O[C@H]1C)C[C@H](O)[C@H]2C(=O)O | 1.5% | 0.689% | 0.985% | 2.51% | 1.45% | 3.13% | 2.79% | -0.529% | 0.154% | 1.88%
20 | CCOc1nc2cccc(C(=O)OC(C)OC(=O)OC3CCCCC3)c2n1Cc1ccc(-c2ccccc2-c2nn[nH]n2)cc1 (stereo not given) | -1.79% | -1.28% | -1.84% | -0.119% | -0.661% | 0.0529% | -2.55% | -3.13% | -3.95% | -0.781%
21 | COc1ccccc1OCC(O)CN1CCN(CC(=O)Nc2c(C)cccc2C)CC1 (stereo not given) | -3.85% and 2.95% | -0.299% and 2.63% | -1.1% and 4.84% | -2.23% and 2.88% | -2.5% and 3.07% | -1.8% and 1.36% | -2.11% and 14% | -2.68% and 2.7% | -1.9% and -0.296% | -2.34% and -1.26%
